PubChem BioAssay
A number with no mark means an inactive call. For some assays here: Entries with a potency or affinity are not part of this list. Active and inactive are the calls of the source. Unless noted, the rule behind the calls is not given here.

Tests used:
[1] = antimalarial activity against Dd2 strain (AID 2302;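 active = growth inhibition above 50% at the single 2 µM test dose, taken to imply half-maximal potency below 2 µM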;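 note: 0% = DMSO untreated growth and 100% = chloroquine plus artemisinin killed control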); settings: P. falciparum Dd2 in RBCs, LDH growth readout, 72 h; at 2 µM; stronger effect = higher value
[2] = human hepatoma cell viability loss – ATP luminescence, cytotoxicity control for P. falciparum antimalarial project, primary screen (AID 2303;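 active = inhibition above 50%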;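 note: 0% = DMSO wells and 100% = digitonin-killed cells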); settings: HepG2 viability, 24-48 h, at 10 µM, stronger effect = higher value
[3] = molecular target: L-lactate dehydrogenase (Plasmodium falciparum (isolate CDC / Honduras)) (UniProt Q27743); test: PfLDH activity inhibition – cell lysate, 3D7 strain, counter-screen for P. falciparum growth inhibition project (AID 2304);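 note: 0% = vehicle and 100% = reference inhibitor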; settings: P. falciparum 3D7 crude extract, LDH APAD/NBT absorbance; at 2 µM; stronger effect = higher value
[4] = inhibition of 3D7 malaria parasite growth – strain 3D7 (AID 2306);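 note: 0% = DMSO wells and 100% = chloroquine plus artemisinin control wells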; settings: P. falciparum 3D7 erythrocytic growth, LDH absorbance, 72 h; at 2 µM; stronger effect = higher value
[5] = molecular target: Calcium-dependent protein kinase 1 (Plasmodium falciparum (isolate 3D7)) (UniProt P62344); test: PfCDPK1 kinase inhibitors, biochemical, TCAMS library (AID 1159585; cut-off not given, nearly all actives have IC50 up to about 0.98 µM;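 note: inhibitors leave more ATP so luminescence rises with inhibition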); settings: recombinant PfCDPK1, Kinase-Glo ATP depletion luminescence
[6] = molecular target: Plasmodium falciparum protein kinase 6 (PK6, PF3D7_1337100) (UniProt Q8IDW1); test: PfPK6 kinase inhibitors, biochemical, TCAMS library (AID 1159586); settings: recombinant PfPK6, Kinase-Glo ATP depletion luminescence
[7] = molecular target: Protein kinase 7 (PK7), Plasmodium falciparum 3D7 (PF3D7_0213400) (UniProt Q7YTF7); test: inhibition of Plasmodium PK7 catalytic activity – biochemical, TCAMS antimalarial set, Kinase-Glo luminescence (AID 1159587); settings: recombinant PfPK7, Kinase-Glo ATP depletion luminescence
[8] = molecular target: Calcium-dependent protein kinase 4 (Plasmodium falciparum (isolate 3D7)) (UniProt Q8IBS5); test: PfCDPK4 kinase inhibitors, biochemical, TCAMS library (AID 1159588; cut-off not given, nearly all actives have IC50 up to about 0.91 µM); settings: recombinant PfCDPK4, Kinase-Glo ATP depletion luminescence
Calcium-dependent protein kinase 4 (Plasmodium falciparum (isolate 3D7)), sequence (Q8IBS5 whole entry, looked up): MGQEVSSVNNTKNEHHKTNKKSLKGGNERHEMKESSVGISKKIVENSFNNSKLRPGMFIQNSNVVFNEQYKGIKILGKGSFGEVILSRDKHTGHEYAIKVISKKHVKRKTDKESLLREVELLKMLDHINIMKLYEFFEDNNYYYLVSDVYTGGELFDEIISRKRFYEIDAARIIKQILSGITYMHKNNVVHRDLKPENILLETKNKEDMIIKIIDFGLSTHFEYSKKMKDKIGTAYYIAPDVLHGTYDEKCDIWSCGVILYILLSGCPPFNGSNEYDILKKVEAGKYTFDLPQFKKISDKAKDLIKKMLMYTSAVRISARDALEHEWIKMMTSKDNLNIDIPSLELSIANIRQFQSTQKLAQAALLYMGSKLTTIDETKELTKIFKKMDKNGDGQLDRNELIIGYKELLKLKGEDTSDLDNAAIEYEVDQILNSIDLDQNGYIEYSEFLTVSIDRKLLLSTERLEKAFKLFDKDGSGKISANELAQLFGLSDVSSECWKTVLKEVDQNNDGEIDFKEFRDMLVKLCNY

Plasmodium falciparum protein kinase 6 (PK6, PF3D7_1337100), sequence (Q8IDW1 1-305): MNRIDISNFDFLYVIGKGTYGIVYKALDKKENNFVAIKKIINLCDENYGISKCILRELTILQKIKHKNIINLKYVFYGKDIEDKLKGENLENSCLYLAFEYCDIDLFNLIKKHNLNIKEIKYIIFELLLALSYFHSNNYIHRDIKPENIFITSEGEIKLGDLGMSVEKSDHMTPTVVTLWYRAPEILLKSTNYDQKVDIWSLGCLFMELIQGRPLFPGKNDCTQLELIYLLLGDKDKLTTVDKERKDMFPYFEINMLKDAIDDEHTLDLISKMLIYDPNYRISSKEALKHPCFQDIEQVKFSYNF
Calcium-dependent protein kinase 1 (Plasmodium falciparum (isolate 3D7)), sequence (P62344 whole entry, looked up): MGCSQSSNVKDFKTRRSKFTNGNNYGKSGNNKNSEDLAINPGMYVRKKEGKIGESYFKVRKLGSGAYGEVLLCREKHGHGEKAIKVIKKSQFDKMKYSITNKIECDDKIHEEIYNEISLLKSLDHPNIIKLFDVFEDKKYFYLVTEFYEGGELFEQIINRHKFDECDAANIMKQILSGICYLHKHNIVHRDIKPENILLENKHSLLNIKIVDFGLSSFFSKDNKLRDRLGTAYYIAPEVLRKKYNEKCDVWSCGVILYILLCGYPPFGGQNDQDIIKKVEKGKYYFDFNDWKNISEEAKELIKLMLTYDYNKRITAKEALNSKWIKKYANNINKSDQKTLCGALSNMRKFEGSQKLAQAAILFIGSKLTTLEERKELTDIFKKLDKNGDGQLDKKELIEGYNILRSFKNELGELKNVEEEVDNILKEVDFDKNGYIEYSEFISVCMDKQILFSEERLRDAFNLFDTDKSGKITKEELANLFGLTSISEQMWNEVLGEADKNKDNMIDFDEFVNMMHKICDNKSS
Protein kinase 7 (PK7), Plasmodium falciparum 3D7 (PF3D7_0213400), sequence (Q7YTF7 1-343): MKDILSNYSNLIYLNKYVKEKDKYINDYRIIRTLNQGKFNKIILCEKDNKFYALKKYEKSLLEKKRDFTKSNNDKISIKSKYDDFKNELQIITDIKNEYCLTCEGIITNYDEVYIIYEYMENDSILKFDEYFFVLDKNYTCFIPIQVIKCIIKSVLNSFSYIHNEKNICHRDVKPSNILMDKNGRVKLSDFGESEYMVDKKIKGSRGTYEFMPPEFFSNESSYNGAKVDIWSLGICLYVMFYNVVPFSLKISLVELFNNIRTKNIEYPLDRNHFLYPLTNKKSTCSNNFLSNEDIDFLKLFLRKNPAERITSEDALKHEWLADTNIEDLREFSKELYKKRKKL
L-lactate dehydrogenase (Plasmodium falciparum (isolate CDC / Honduras)), sequence (Q27743 whole entry, looked up): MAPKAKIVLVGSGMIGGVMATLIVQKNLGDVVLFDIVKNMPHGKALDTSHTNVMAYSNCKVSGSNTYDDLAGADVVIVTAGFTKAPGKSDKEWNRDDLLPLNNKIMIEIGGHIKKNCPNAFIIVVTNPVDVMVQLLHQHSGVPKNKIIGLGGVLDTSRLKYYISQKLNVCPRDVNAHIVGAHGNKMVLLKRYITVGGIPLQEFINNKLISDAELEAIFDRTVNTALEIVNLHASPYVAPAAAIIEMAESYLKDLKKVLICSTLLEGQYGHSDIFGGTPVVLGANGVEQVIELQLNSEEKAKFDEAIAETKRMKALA

| SMILES | growth inhibition [1] | inhibition [2] | inhibition [3] [%] | growth inhibition [4] | outcome [5] | outcome [6] | outcome [7] | outcome [8] |
| --- | --- | --- | --- | --- | --- | --- | --- | --- |
| COc1cc(NC(=O)C(c2ccc(Cl)cc2)C(C)C)cc(OC)c1OC (stereo not given) | 100% (active) | 10% | -1 | 101% (active) | inactive | inactive | inactive | inactive |
| COc1ccc2nccc([C@@H](O)CN3CCC(NC(=O)C(c4ccccc4C)N4CCC(Cc5ccccc5)CC4)CC3)c2c1 (stereo not given in full) | 97% (active) | 10% | 3 | 102% (active) | inactive | inactive | inactive | inactive |
| C=CCOc1ccc(C2C(C(=O)OC)=C(C)NC3=C2C(=O)c2ccccc23)cc1OC (stereo not given) | 65% (active) | -4% | -8 | 82% (active) | inactive | inactive | inactive | inactive |
| N#Cc1cncc(-c2nc3c(N4CCC(N5CCCC5)CC4)cccc3n2CCNCc2ccccc2)c1 | 58% (active) | 3% | -2 | 100% (active) | inactive | inactive | inactive | inactive |
| O=C(N[C@H]1CCCC[C@H]1C(=O)O)c1ccccc1 | 3% | 7% | -5 | 95% (active) | inactive | inactive | inactive | inactive |
| Cc1ccc(-c2cc(C(=O)Nc3ccc(S(=O)(=O)N4CCCCC4)cc3)[nH]n2)c(O)c1 | 92% (active) | 6% | -5 | 97% (active) | inactive | inactive | inactive | inactive |
| Cc1ccccc1C1CCN(C2CCC(NC(=O)/C=C/c3ccc4c(c3)OC(F)(F)O4)CC2)CC1 (stereo not given) | 39% | 75% (active) | 2 | 100% (active) | inactive | inactive | inactive | inactive |
| Cc1cc(N2CCN(C(=O)OC(C)(C)C)CC2)ccc1N | 38% | 11% | -2 | 92% (active) | inactive | inactive | inactive | inactive |
| O=C(Nc1ccc(Cn2nc(Cl)c(N3CCCNCC3)cc2=O)cc1)Nc1ccc(-c2ccccc2)cc1 | 36% | 89% (active) | 1 | 87% (active) | inactive | inactive | inactive | inactive |
| CCCc1cc(C(C)=O)ccc1OCCCON1C(N)=NC(N)=NC1(C)C | 96% (active) | 61% (active) | 4 | 96% (active) | inactive | inactive | inactive | inactive |
| Nc1cccc(CNCc2cccc(-c3cccc(-c4nc5ccccc5[nH]4)c3)c2)c1 | 84% (active) | 1% | -7 | 101% (active) | inactive | inactive | inactive | inactive |
| CC(=O)Nc1ccc(CN2CCC(NC(=O)c3ccc(-c4ccc(N(C)C)cc4)s3)CC2)cc1 | 57% (active) | 20% | -1 | 100% (active) | inactive | inactive | inactive | inactive |
| O=C(NCCNc1noc(-c2sccc2Br)n1)c1ccc(Cl)cc1 | 1% | -5% | 2 | 93% (active) | inactive | inactive | inactive | inactive |
| COc1ccc(F)cc1-c1ccccc1CNC(=O)c1cnn(-c2ccc([N+](=O)[O-])cc2)c1C(F)(F)F | 75% (active) | -3% | -4 | 89% (active) | inactive | inactive | inactive | inactive |
| C=CCOC(=O)N1CCC(CNCc2cccc(-c3cccc(-c4nc5ccccc5[nH]4)c3)c2)C1 (stereo not given) | 46% | 16% | -3 | 100% (active) | inactive | inactive | inactive | inactive |
| Nc1cccc(C=CC(=O)Nc2ccnc3ccccc23)c1 | 60% (active) | 7% | -1 | 98% (active) | inactive | inactive | inactive | inactive |
| COc1ccc2c(C)cc(NCCCN(C)C)nc2c1 | 19% | 10% | 3 | 95% (active) | inactive | inactive | inactive | inactive |
| CN1CCN(c2ccnc3ccc(NC(=O)Cc4ccc(OCc5ccccc5)cc4)cc23)CC1 | 89% (active) | 6% | -1 | 100% (active) | inactive | inactive | inactive | inactive |
| O=C(Nc1ccc([N+](=O)[O-])cc1)Nc1cc(OCC(F)(F)F)cc(OCC(F)(F)F)c1 | 100% (active) | 71% (active) | 5 | 100% (active) | inactive | inactive | inactive | inactive |
| CC(C)C(=O)NC(c1cccs1)c1cc(Cl)c2cccnc2c1O (stereo not given) | 91% (active) | 23% | -2 | 91% (active) | inactive | inactive | inactive | inactive |

| SMILES | growth inhibition [1] | inhibition [2] | inhibition [3] [%] | growth inhibition [4] | outcome [5] | outcome [6] | outcome [7] | outcome [8] |
| --- | --- | --- | --- | --- | --- | --- | --- | --- |
| O=S(=O)(c1csc2ccccc12)N(CCC(O)(C(F)(F)F)C(F)(F)F)Cc1cccc(O)c1 | 100% (active) | -11% | 7 | 101% (active) | inactive | inactive | inactive | inactive |
| COc1ccc2nccc([C@@H](O)CN3CCC(NCCNc4ccccn4)CC3)c2c1 | 14% | 18% | -4 | 101% (active) | inactive | inactive | inactive | inactive |
| CCOC(=O)c1[nH]c(-c2ccccc2)nc1-n1nc(C)cc1C | 9% | 7% | 2 | 92% (active) | inactive | inactive | inactive | inactive |
| Nc1ccc(-c2nc3ccc(Cc4ccc5nc(-c6ccc(N)cc6)[nH]c5c4)cc3[nH]2)cc1 | 96% (active) | 47% | 2 | 100% (active) | inactive | inactive | inactive | inactive |
| Cc1ccc(NC(=O)c2ccc3ncccc3c2)cc1OC1CCN(Cc2ccsc2)CC1 | 29% | 21% | -2 | 93% (active) | inactive | inactive | inactive | inactive |
| CCCCCN1CCC(NS(=O)(=O)c2ccc(C(=O)Nc3cccc(C(F)(F)F)c3)cc2)C1 (stereo not given) | 0% | 14% | -9 | 94% (active) | inactive | inactive | inactive | inactive |
| Cc1cc(NC(=O)c2ccc(-c3ccccc3)cc2)no1 | 57% (active) | 5% | 0 | 83% (active) | inactive | inactive | inactive | inactive |
| O=C(NCC1CN(Cc2ccc(N3CCCC3)o2)CCCO1)c1ccc2c(c1)OCO2 (stereo not given) | 70% (active) | -3% | -1 | 83% (active) | inactive | inactive | inactive | inactive |
| Nc1c2c(nc3ccc(Oc4ccc(Br)cc4Br)cc13)CCCC2 | 47% | 33% | 0 | 99% (active) | inactive | inactive | inactive | inactive |
| CN(C)CCOc1cc(O)c2c(c1)OC(C)(C)C=C2c1cccs1 | 10% | 29% | -2 | 99% (active) | inactive | inactive | inactive | inactive |
| O=C(NC1CCN(Cc2ccc(F)cc2)CC1)c1ccc(-c2cccc(C(F)(F)F)c2)s1 | 11% | 88% (active) | 4 | 83% (active) | inactive | inactive | inactive | inactive |
| Cc1[nH]c(C)c([N+](=O)[O-])c(=O)c1-c1ccc(Oc2ccccc2)cc1 | 97% (active) | 11% | 3 | 98% (active) | inactive | inactive | inactive | inactive |
| CCCCC(=O)NC(c1cccs1)c1cc(Cl)c2cccnc2c1O (stereo not given) | 90% (active) | 50% (active) | 1 | 93% (active) | inactive | inactive | inactive | inactive |
| Cc1cccc2[nH]c(-c3ccc(-c4cccc(CNCc5cnn(-c6ccccc6)n5)c4)s3)nc12 | 58% (active) | 40% | -1 | 98% (active) | inactive | inactive | inactive | inactive |
| O=C(Nc1cccc(-c2cccc(-c3nc4ccc(F)cc4[nH]3)c2)c1)c1csnn1 | 29% | 23% | -4 | 95% (active) | inactive | inactive | inactive | inactive |
| COc1cc(NC(=O)N2CCOC(CCN3CCC4(CCc5ccccc54)CC3)(c3ccc(Cl)c(Cl)c3)C2)cc(OC)c1 (stereo not given) | 50% (active) | 29% | 3 | 87% (active) | inactive | inactive | inactive | inactive |
| O=C(Cn1cnc2c(nnn2Cc2ccccc2F)c1=O)Nc1ccc2c(c1)OCCO2 | 1% | -6% | -2 | 86% (active) | inactive | inactive | inactive | inactive |
| COc1ccc(CCN(C)CCOc2ccc(NC(=O)c3cccc4cc5ccccc5nc34)cc2)cc1OC | 99% (active) | 37% | -5 | 100% (active) | inactive | inactive | inactive | inactive |
| O=[N+]([O-])c1ccc(/C=N/Nc2cc(-c3ccccc3)nc3ccccc23)o1 | 49% | 48% | -5 | 93% (active) | inactive | inactive | inactive | inactive |
| Cn1cc(CCNc2ccnc(N3CCC(c4ncc[nH]4)CC3)n2)c2ccccc21 | 5% | 12% | 3 | 92% (active) | inactive | inactive | inactive | inactive |
